DT40 TDP1 no CPT = qHTS for Inhibitors of human tyrosyl-DNA phosphodiesterase 1 (TDP1): qHTS in cells in absence of CPT | DT40 Tdp1-/- hTDP1 cells, no CPT, ATP luminescence, 48 h | Potency, µM (series often up to 46.2 µM), inactives show at the highest dose activity change, negative = growth inhibition, most hits filed as inhibitors | hit rate 15% among 420,000 | AID 686978, 2013; note: potency is the fitted concentration of half-maximal effect; nearly all actives have a fitted effect of over 55% in size
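Readout: luminescence from CellTiter-Glo after 30 min in the dark at RT. Cells: DT40 Tdp1-/- with stable hTDP1, 400/well. Exposure: compounds alone, ≥48 hr, 37 °C.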
ELG1 repair inh = qHTS screen for small molecules that inhibit ELG1-dependent DNA repair in human embryonic kidney (HEK293T) cells expressing luciferase-tagged ELG1. HEK293T ELG1-luciferase reporter, luminescence, 16 h; DNA damage induced by 5-fluorouridine. Potency, µM (doses to about 46.1 µM), for inactives: at the highest dose activity change, negative = inhibition, most hits filed as inhibitors. hit rate 2.3% among 330,000. AID 504467, 2011; note: potency is the fitted concentration of half-maximal effect; nearly all actives have a fitted effect of over 55% in size
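Step one: seed 2,000 cells per well. Step two: pin-transfer compound or DMSO alongside 5-fluorouridine. Step three: incubate 16 hr, 37 °C, 5% CO2. Step four: add ONE-Glo, wait 30 min, read luminescence.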
DT40 TDP1 CPT = qHTS for Inhibitors of human tyrosyl-DNA phosphodiesterase 1 (TDP1): qHTS in cells in presence of CPT; chicken DT40 Tdp1-/-;hTDP1 cells + 20 nM CPT, ATP luminescence, 48 h; Potency, µM (highest dose often 46.2 µM), without a hit: top-dose activity change, negative = growth inhibition, most hits filed as inhibitors; hit rate 12% among 420,000; note: potency is the fitted concentration of half-maximal effect; nearly all actives have a fitted effect of over 55% in size
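Chicken DT40 Tdp1-/- cells complemented with human TDP1, 400 cells/well, exposed to compounds plus 20 nM camptothecin for at least 48 h at 37 C; viability read as ATP content by CellTiter-Glo luminescence.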
HT1080-NT tox = qHTS for induction of synthetic lethality in tumor cells producing 2HG: qHTS for the HT-1080-NT fibrosarcoma cell line; hit rate 1.6% among 360,000; HT-1080-NT fibrosarcoma viability, CellTiter-Glo ATP luminescence, 48 h; Potency, µM (doses to about 46.1 µM), for the others: top-dose activity, negative = less viability, most hits filed as cytotoxic;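 note: NT is the 2HG producing partner of a matched IDH1 knockdown line; potency is the fitted concentration of half-maximal effect; 0% = DMSO-treated cells and -100% = media-only wells without cells; nearly all actives have a fitted effect of over 55% in size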
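Viability by CellTiter-Glo luminescence after 48 h compound exposure at 37C of HT-1080-NT cells (750/well, RPMI, 5% FBS). % activity scaled between DMSO wells and medium-only wells, then curve-fitted and categorized by curve class.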
HT1080 IDH1KD tx = qHTS for induction of synthetic lethality in tumor cells producing 2HG: qHTS for the HT-1080-IDH1KD cell line. HT-1080 IDH1 knockdown viability, ATP luminescence, 48 h. Potency, µM (titrated, usually from 46.1 µM), for inactives: at the highest dose activity, negative = toxicity, usual class: cytotoxic. hit rate 2% among 360,000. AID 686971, 2013;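 note: potency is the fitted concentration of half-maximal effect; 0% = DMSO wells and -100% = cell-free medium wells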
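After a 2 h attachment period, IDH1KD HT-1080 cells took pin-transferred compound for 48 h at 37 °C; ATP-based luminescence after 10 min room-temperature reagent incubation reported viability.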
IL1B secr inh = qHTS for Inhibitors of Inflammasome Signaling: IL-1-beta AlphaLISA Primary Screen; activity change, % at 57.5 µM; hit rate 4.7% among 360,000; THP-1 LPS/ATP IL-1B secretion, AlphaLISA, 16 h; active compounds read low; in the data active = activity change below about -50%; inconclusive = mostly about -30% to -49%
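THP-1 cells pretreated 1 hr with compounds (up to 57.5 uM final), then stimulated with LPS (250 ng/mL final) plus ATP (1.25 mM final); secreted IL-1B measured by AlphaLISA after 16 hr, decreased signal indicating inhibition.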
ELG1 FLuc counter = qHTS screen for small molecules that inhibit ELG1-dependent DNA repair: Hit Confirmation in Cell-Based Luciferin Assay; shares compounds with ELG1 repair inh; cell-free firefly luciferase luminescence counter-screen, ViewLux; Potency, µM (highest dose often 46.1 µM), for the others: at the top dose activity change, negative = inhibition, hits mostly inhibitors; hit rate 3% among 350; AID 624247, 2012; note: potency is the fitted concentration of half-maximal effect
ELG1 Luc conf = HTS assay for small molecules that inhibit ELG1-dependent DNA repair in human embryonic kidney (HEK293T) cells expressing luciferase-tagged ELG1: Hit Confirmation; shares compounds with ELG1 repair inh; HEK293T ELG1-luciferase levels, luminescence; cells co-treated with 5-fluorouridine; Potency, µM (series often up to 46.1 µM), for the others: at the top dose activity change, negative = inhibition, most hits filed as inhibitors; hit rate 68% among 670; AID 624248, 2012; note: potency is the fitted concentration of half-maximal effect; nearly all actives have a fitted effect of over 55% in size
Target sequence (Q96QE3 whole entry, looked up): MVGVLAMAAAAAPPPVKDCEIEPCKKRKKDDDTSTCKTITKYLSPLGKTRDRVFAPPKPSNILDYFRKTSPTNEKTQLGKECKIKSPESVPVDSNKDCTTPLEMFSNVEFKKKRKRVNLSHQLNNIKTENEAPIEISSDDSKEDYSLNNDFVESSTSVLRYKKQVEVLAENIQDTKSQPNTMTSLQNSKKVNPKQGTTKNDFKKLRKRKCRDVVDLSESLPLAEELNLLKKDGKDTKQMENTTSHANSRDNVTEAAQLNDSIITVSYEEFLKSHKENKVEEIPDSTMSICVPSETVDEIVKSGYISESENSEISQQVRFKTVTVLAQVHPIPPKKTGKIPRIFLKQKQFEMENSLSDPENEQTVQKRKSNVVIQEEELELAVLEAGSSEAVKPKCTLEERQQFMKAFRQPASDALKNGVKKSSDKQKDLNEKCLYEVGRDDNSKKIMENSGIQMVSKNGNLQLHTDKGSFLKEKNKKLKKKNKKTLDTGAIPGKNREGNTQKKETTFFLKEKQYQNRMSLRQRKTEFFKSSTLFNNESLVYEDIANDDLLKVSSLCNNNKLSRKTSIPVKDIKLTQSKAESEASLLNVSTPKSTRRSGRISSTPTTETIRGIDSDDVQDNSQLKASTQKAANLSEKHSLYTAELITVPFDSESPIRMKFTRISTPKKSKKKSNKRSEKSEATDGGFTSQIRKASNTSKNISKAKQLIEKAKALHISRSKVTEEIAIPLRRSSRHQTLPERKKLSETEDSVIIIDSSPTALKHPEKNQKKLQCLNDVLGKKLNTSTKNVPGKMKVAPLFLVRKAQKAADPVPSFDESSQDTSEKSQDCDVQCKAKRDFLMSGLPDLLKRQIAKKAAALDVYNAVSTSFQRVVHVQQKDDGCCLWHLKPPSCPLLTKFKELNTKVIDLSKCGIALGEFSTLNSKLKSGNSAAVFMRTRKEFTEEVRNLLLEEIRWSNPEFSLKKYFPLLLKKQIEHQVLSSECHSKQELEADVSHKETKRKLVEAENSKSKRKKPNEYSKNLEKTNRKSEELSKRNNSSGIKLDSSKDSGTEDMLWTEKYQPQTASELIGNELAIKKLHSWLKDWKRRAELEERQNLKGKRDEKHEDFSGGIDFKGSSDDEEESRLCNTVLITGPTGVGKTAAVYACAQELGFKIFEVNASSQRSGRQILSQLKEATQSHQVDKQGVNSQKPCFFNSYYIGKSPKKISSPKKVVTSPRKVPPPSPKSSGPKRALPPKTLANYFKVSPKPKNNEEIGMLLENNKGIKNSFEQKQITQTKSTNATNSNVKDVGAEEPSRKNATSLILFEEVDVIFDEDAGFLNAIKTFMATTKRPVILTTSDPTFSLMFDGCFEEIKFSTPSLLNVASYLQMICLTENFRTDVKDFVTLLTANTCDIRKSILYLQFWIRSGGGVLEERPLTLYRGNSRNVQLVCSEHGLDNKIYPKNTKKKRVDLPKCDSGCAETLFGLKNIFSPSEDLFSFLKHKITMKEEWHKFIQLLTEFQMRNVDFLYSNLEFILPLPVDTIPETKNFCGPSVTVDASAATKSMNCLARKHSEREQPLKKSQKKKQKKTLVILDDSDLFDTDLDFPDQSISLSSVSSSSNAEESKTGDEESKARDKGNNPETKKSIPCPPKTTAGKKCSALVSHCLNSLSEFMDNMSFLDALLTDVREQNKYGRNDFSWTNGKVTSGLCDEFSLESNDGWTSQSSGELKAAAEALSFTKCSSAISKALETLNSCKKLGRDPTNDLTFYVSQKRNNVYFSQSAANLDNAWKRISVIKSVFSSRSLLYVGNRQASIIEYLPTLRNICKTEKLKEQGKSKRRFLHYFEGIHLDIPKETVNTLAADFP
ELG1 MMS Luc = confirmation of human ELG1 repair inhibitors, MMS stimulated; Potency, µM (titrated, usually from 46.1 µM), inactives show at the highest dose activity change, negative = inhibition, actives largely listed as inhibitors; AID 624249; HEK293T luciferase-tagged ELG1 level, MMS stimulated; hit rate 53% among 670; shares compounds with ELG1 repair inh; note: potency is the fitted concentration of half-maximal effect; nearly all actives have a fitted effect of over 60% in size
ELG1 5FU viab = qHTS screen for small molecules that inhibit ELG1-dependent DNA repair: Hit Confirmation with 5FU Viability. shares compounds with ELG1 repair inh. cell viability with 5-FU, ELG1-dependent repair. Potency, µM (doses to about 46.1 µM), for the others: top-dose activity change, negative = viability loss, usual class: cytotoxic. 670 tested, under 10 active. AID 624250, 2012;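 note: ELG1-luc HEK293T cells cotreated with 5-fluorouridine at 10 µM final; potency is the fitted concentration of half-maximal effect; viability measured 16 h after compound addition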
ELG1 MMS viab = qHTS screen for small molecules that inhibit ELG1-dependent DNA repair: Hit Confirmation with MMS Viability. shares compounds with ELG1 repair inh. Cell viability with MMS, ELG1-dependent DNA repair. Potency, µM (series often up to 46.1 µM), without a hit: at the highest dose activity change, negative = viability loss, usual class: cytotoxic. hit rate 33% among 670. AID 624251, 2012;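 note: ELG1-luc HEK293T cells co-treated with 10 µM MMS; potency is the fitted concentration of half-maximal effect; viability read 16 h after compound addition; nearly all actives have a fitted effect of over 60% in size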
Cell viab unstim = qHTS screen for small molecules that inhibit ELG1-dependent DNA repair: Hit Confirmation with Unstimulated Viability Assay; shares compounds with ELG1 repair inh; cell viability counter-screen, unstimulated, luminescence; Potency, µM (titrated, usually from 45.9 µM), inactives show top-dose activity change, negative = loss of viability, hits mostly cytotoxic; hit rate 8% among 900;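 note: potency is the fitted concentration of half-maximal effect; compound exposure lasted 16 hours before reading; nearly all actives have a fitted effect of over 55% in size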
FLuc enzyme = qHTS screen for small molecules that inhibit ELG1-dependent DNA repair: Hit Confirmation in Biochemical Luciferin Assay; shares compounds with ELG1 repair inh; purified firefly luciferase, luminescence counter-screen; Potency, µM (doses to about 57.5 µM), without a hit: at the highest dose activity, negative = inhibition, actives largely listed as inhibitors; hit rate 10% among 350; AID 624253, 2012; note: potency is the fitted concentration of half-maximal effect
Starred values were filed as active, the others as inactive. Only some compounds are listed: those with a hit (about 19% of all), similar ones and a draw of the others. Unless noted, calls come from the whole dose curve; as a rule, active = well fitted curve in the direction sought with a large enough effect; inconclusive = small, poorly fitted or top-dose-only effect, or another doubt; inactive = no such curve, though single readings can be large; an effect the other way counts as inactive or inconclusive. Unless noted, % is set by controls: 0 for no effect and ±100 for the full control effect.

Screening COc1cc2c(c(OC)c1OC)-c1ccc(O)c(=O)cc1C(NC(C)=O)CC2 (configuration not stated) returned DT40 TDP1 no CPT 0.065µM*, ELG1 repair inh inconclusive, DT40 TDP1 CPT 0.026µM*, HT1080-NT tox 0.0052µM*, HT1080 IDH1KD tx 0.041µM*, IL1B secr inh 66, ELG1 FLuc counter 22%, Cell viab unstim -5% and FLuc enzyme 1%.
O=C(c1cn(Cc2ccccc2F)c2ncccc12)C(F)(F)F was read as DT40 TDP1 no CPT -25%, ELG1 repair inh -13%, DT40 TDP1 CPT -2%, HT1080-NT tox -5%, HT1080 IDH1KD tx -7% and IL1B secr inh -10.
CO/C1=C\C(C)=C\[C@@H](C)[C@@H](O)[C@H](C)C/C(C)=C/C=C/[C@H](OC)[C@H]([C@@H](C)[C@@H](O)[C@H](C)[C@H]2C[C@@H](O)[C@H](C)[C@@H](C(C)C)O2)OC1=O was read as ELG1 FLuc counter 5%, ELG1 Luc conf -3%, ELG1 MMS Luc -19%, ELG1 5FU viab -8%, ELG1 MMS viab inconclusive, Cell viab unstim inconclusive and FLuc enzyme -1%.
For Cc1[nH]c2ccccc2c1CCNCc1cccnc1 the results were DT40 TDP1 no CPT -2%, ELG1 repair inh 12%, DT40 TDP1 CPT 3%, HT1080-NT tox 11%, HT1080 IDH1KD tx 10% and IL1B secr inh -5.
For FC(F)(F)c1ccc2c(c1)ncn2C1CCN(Cc2nnnn2C2CCCCC2)CC1 the results were DT40 TDP1 no CPT inconclusive, ELG1 repair inh inconclusive, DT40 TDP1 CPT inconclusive, HT1080-NT tox -7%, HT1080 IDH1KD tx -3% and IL1B secr inh inconclusive.
`CN(C)C(=O)Oc1ccc(OC(=O)c2ccccc2)cc1` gave DT40 TDP1 no CPT -18%, ELG1 repair inh inconclusive, DT40 TDP1 CPT -19%, HT1080-NT tox 5%, HT1080 IDH1KD tx inconclusive and IL1B secr inh -12.
Screening O=C(Nc1ccncc1)c1cccn(Cc2ccccc2)c1=O returned DT40 TDP1 no CPT inconclusive, ELG1 repair inh 3.3µM*, DT40 TDP1 CPT inconclusive, HT1080-NT tox inconclusive, HT1080 IDH1KD tx inconclusive, IL1B secr inh -7, ELG1 Luc conf 8%, ELG1 MMS Luc 2.2µM*, ELG1 5FU viab 2%, ELG1 MMS viab 2.5µM* and Cell viab unstim inconclusive.

Screening data from PubChem.
